In PubChem BioAssay (NCATS):
Records with an inconclusive call do not appear. Active and inactive are the calls of the source. Calls follow the shape of the dose curve; as a rule, active = well fitted inhibition curve with a large enough effect; inconclusive = small, poorly fitted or top-dose-only effect; inactive = flat fitted curve, though single readings scatter.

Experiments:
Experiment in all cases: qHTS profiling for inhibitors of Plasmodium falciparum proliferation (AID 504749); also: nearly all actives have a fitted effect of over 60% in size
Details in all cases: P. falciparum in erythrocytes, SYBR Green DNA, 72 h; series mostly up to 28.7 µM
CP194 = system: CP194
Method in brief: (§1)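 SYBR Green fluorescence (ex 485 nm, em 535 nm) reports parasite DNA after 72 h compound exposure of infected red cells at 0.3% parasitemia, 2.5% hematocrit; signal normalized to 0.29 uM artemisinin and vehicle wells.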

CP201 = system: CP201
Method in brief: as §1

CP203 = system: CP203
Method in brief: as §1

CP211 = system: CP211
Method in brief: as §1

CP215 = system: CP215
Method in brief: as §1

CP217 = system: CP217
Method in brief: as §1

CP237 = system: CP237
Method in brief: as §1

CP238 = system: CP238
Method in brief: as §1

CP247 = system: CP247
Method in brief: as §1

CP250 = system: CP250
Method in brief: as §1

CP252 = system: CP252
Method in brief: as §1

CP256 = system: CP256
Method in brief: as §1

CP260 = system: CP260
Method in brief: as §1

CP262 = system: CP262
Method in brief: as §1

CP265 = system: CP265
Method in brief: as §1

CP266 = system: CP266
Method in brief: as §1

CP268 = system: CP268
Method in brief: as §1

CP269 = system: CP269
Method in brief: as §1

CP286 = system: CP286
Method in brief: as §1

CP291 = system: CP291
Method in brief: as §1

Measured: Potency
Potency is read from the fitted curve at half-maximal effect.

c1ccc2c(c1)sc1ccccc12
inactive: all assays above

CN1C(=O)NC(=O)C(C)(C2=CCCCC2)C1=O (stereo unspecified)
inactive: all assays above

O=c1oc2ccccc2c(O)c1Cc1c(O)c2ccccc2oc1=O
inactive: all assays above

CCC1(c2ccccc2)C(=O)N(COC)C(=O)N(COC)C1=O
inactive: all assays above

COP(=S)(OC)Oc1ccc(SC)c(C)c1
not listed: CP291
inactive: all other assays above

CCC(C)(C)c1ccc(O)cc1
inactive: all assays above

O=C1OC(c2ccc(O)c(S(=O)(=O)O)c2)(c2ccc(O)c(S(=O)(=O)O)c2)c2c(Br)c(Br)c(Br)c(Br)c21
inactive: all assays above

C[C@]12CC[C@@H]3c4ccc(OC(=O)N(CCCl)CCCl)cc4CC[C@H]3[C@@H]1CC[C@@H]2O
inactive: all assays above

Cc1ncsc1CCCl
not listed: CP291
inactive: all other assays above

CN1C[C@H](C(=O)N[C@]2(C)O[C@@]3(O)[C@@H]4CCCN4C(=O)[C@H](Cc4ccccc4)N3C2=O)C=C2c3cccc4[nH]cc(c34)C[C@H]21
active: CP194 13.5 µM | CP201 15.1 µM | CP203 4.26 µM | CP211 15.1 µM | CP215 5.36 µM | CP217 1.41 µM | CP237 224 nM | CP238 1.41 µM | CP247 3.55 µM | CP250 3.16 µM | CP252 1 µM | CP256 4.47 µM | CP260 282 nM | CP262 9.53 µM | CP265 631 nM | CP268 6.75 µM | CP269 4.26 µM | CP286 891 nM | CP291 9.53 µM

NNc1ccccc1
not listed: CP291
inactive: all other assays above

NCCc1ccc(O)cc1
inactive: all assays above

O=c1[nH]oc2c1CCNC2
inactive: all assays above
